# Compound activity: PubChem BioAssay, several laboratories
# An excerpt weighted towards active compounds, which were near 1.6% of everything screened.
# PERK inhibitor = block of dimerizer-induced PERK translation repression, primary screen, PERK inhibitor project, CHO PERK-DD cells, SEAP luminescence, HTS | Eukaryotic translation initiation factor 2-alpha kinase 3 (Homo sapiens), Q9NZJ5 | CHO PERK-DD fusion, SEAP luminescence translation reporter | inhibition, % at 5.6 µM | 220,000 tested, 0.17% active | AID 1416, 2008;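 active = inhibition above the mean inhibition of all tested compounds plus 3 SD, set separately per screening campaign, cut at about 2.9% in these data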;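 note: PERK kinase domain activated by AP20187 dimerizer at 100 nM; 0% = DMSO with dimerizer and 100% = rapamycin at 8.4 µM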
# eIF4E-4G inh = eIF4E–eIF4G protein interaction inhibitors, primary screen, biochemical, uHTS, TR-FRET, eIF4GI fragment; Eukaryotic translation initiation factor 4E (Mus musculus) + Eukaryotic translation …; TR-FRET eIF4E-eIF4GI(517-606) binding, 2 h; inhibition, % at 21.7 µM; 220,000 tested, 0.37% active; AID 782, 2007;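 active = inhibition above about 30%, limit read from the data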;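 note: 0% = full FRET control wells and 100% = background wells lacking eIF4GI fragment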
# PABP1 MLLE inh = inhibitors of PABP1 MLLE–PAM2 peptide binding, primary screen, biochemical, fluorescence polarization, FITC-PAM2, GST-MLLE; AID 588489, 2011; inhibition, % at 20 µM; 360,000 tested, 0.36% active; in the data active = inhibition above about 35%, passing the limit was not always enough;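 note: plate controls were DMSO wells with GST-MLLE for no effect and wells lacking GST-MLLE protein for full effect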
# Target sequence (P11940 whole entry, looked up): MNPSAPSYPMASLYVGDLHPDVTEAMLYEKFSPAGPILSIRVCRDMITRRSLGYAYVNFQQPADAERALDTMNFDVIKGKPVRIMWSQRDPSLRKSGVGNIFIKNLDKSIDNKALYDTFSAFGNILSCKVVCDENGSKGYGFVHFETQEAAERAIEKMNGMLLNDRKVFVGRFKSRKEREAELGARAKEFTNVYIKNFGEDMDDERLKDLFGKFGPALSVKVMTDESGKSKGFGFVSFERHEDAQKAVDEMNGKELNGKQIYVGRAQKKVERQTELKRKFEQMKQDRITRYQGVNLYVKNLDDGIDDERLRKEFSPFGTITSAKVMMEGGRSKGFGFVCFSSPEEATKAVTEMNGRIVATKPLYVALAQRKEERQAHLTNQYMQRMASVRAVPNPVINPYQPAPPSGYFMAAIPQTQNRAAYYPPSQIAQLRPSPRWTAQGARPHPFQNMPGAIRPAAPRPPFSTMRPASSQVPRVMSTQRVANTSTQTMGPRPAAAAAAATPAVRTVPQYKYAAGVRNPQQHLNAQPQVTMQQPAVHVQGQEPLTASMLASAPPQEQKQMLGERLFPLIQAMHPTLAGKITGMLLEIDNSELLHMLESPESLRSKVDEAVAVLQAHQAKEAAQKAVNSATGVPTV
# PABP FP inh = PABP poly(A) RNA binding inhibitors, primary screen, biochemical, fluorescence polarization, uHTS | calls only at 35 µM | 290,000 tested, 1% active | Polyadenylate-binding protein 1 (Homo sapiens), P11940;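 note: calls also rest on retests at 20 µM and on dose response follow-up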
# eIF4H FP inh = human eIF4H binding inhibitors, primary screen, translation initiation inhibitor project, biochemical, uHTS, fluorescence polarization; Eukaryotic translation initiation factor 4H (Homo sapiens), Q15056; eIF4H fluorescence polarization binding assay; inhibition, % at 35 µM; 290,000 tested, 0.94% active; AID 2012, 2009;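 note: calls also rest on retests at 20 µM and on dose response follow-up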
# * marks the source's active call; other numbers are inactive results; i = inactive; ? = inconclusive; . = not tested or not shown; + = active, no number; [ ] = remark or other dose. Unless noted, the rule behind the calls is not given here.
SMILES,PERK inhibitor,eIF4E-4G inh,PABP1 MLLE inh,PABP FP inh,eIF4H FP inh
CCc1ccc(C(=O)NNC(=O)[C@H](C)NC(=O)c2ccco2)cc1,.,.,-5,.,.
COc1cc(CC(=O)Nc2ccc3c(c2)CCC3)cc(OC)c1OC,-1,60*[fluorescence artefact?],-39,i,-1
O=C1NC(c2ccc3c(c2)OCO3)Nc2ccccc21 (centres undefined),2,5,-8,i,8
Cc1ccc(/C=C(\NC(=O)c2ccccc2)C(=O)OCc2ccccc2)cc1,0,-1,-2,i,-14
Cc1[nH]c2ccc(C(=O)OCC(=O)NC3(C#N)CCCCC3)cc2c1C,.,.,-5,.,.
CC(=O)Nc1ccc(-c2ccnc3c2CC(C)(C(=O)Nc2cccc(OC(F)(F)F)c2)O3)cc1 (centres undefined),.,.,11,.,.
O=C(CCN1C(=O)/C(=C\C=C\c2ccccc2)SC1=S)Nc1cccc(C(=O)O)c1,.,.,-7,+,88*
S=c1[nH]c(-c2ccccc2)cn1/N=C/c1cccnc1,-1,96*,21,i,3
CCOc1cc(/C=C2/N=C(C)C(C(=O)OC)=C2O)ccc1O,0,1,-71,i,9
COc1cc(C(=O)N/N=C/c2ccc(OC)c(CN3CCN(c4ccc(F)cc4)CC3)c2)ccc1O,0,1,6,i,0
COc1ccc(C(=O)CSc2ccc(-c3ccccc3)nn2)cc1,0,2,5,i,-12
CN(CCCNC(=O)c1ccccc1F)CCCNC(=O)c1ccccc1F,.,.,-2,i,13
O=C(CSc1ccccc1F)NCC(c1ccco1)N1CCCCC1 (centres undefined),.,.,-5,.,.
COc1cc(-c2noc(C)c2/C=C/c2ccc(C(=O)O)cc2)cc(OC)c1OC,.,.,5,+,100*
O=C(O)COn1c(-c2ccccc2)nc2ccc([N+](=O)[O-])cc21,0,21,34,+,104
O=C(O)c1cccc(N2C(=O)/C(=C/c3ccc(SCc4ccc(Cl)cc4)o3)SC2=S)c1,3,49*,-136,i,83
Cc1ccccc1Nc1nc(Cl)c(C=O)s1,0,1,-38,+,78*
O=C(O)CSc1ncnc2sc3c(c12)CCCC3,0,-2,0,i,1
O=c1cc(CO)oc(C(Nc2ccccn2)c2ccsc2)c1O (centres undefined),1,3,.,+,71*
O=C(O)c1ccccc1SC1CC(=O)N(c2cccc3ccccc23)C1=O (centres undefined),1,-1,40*,i,0
COc1cc(-c2nc(S(=O)(=O)c3ccc(C)cc3)c(N3CCOCC3)o2)cc(OC)c1OC,1,1,40*,i,-4
CC(=O)c1ccc(S(=O)(=O)Nc2cccc(-n3cnnn3)c2)cc1,.,.,0,+,98*
O=C(O)c1cnn(-c2ccccc2)c1-c1ccncc1,.,.,4,i,57*
COC(=O)c1ccc(-n2nnnc2SCC(=O)Nc2ccccc2F)cc1,.,.,-7,i,-3
COc1cc2[nH]c(=S)n(Cc3ccco3)c(=O)c2cc1OC,-1,3,-24,+,52*
SMILES,PERK inhibitor,eIF4E-4G inh,PABP1 MLLE inh,PABP FP inh,eIF4H FP inh
Cc1onc(-c2ccccc2)c1C(=O)N1CCN(C/C=C/c2ccccc2)CC1,0,-4,11,+,28*
CCN(CC)CCNC(=O)c1ccc(NC(=O)C2CCN(c3ncnc4sc(C)c(C)c34)CC2)cc1,.,.,-129,i,-4
COc1c(Cl)cc(-c2noc(C)c2C(=O)NC(C)C)cc1Cl,0,42*,9,i,4
CC(=O)COc1ccc2cc(-c3ccccc3)c(=O)oc2c1,.,.,-3,i,-5
Cc1cccc(C)c1NC(=S)Nc1ccc(F)cc1,1,-6,44*,i,-3
O=c1[nH]c(CN2CCc3ccccc3C2)nc2ccccc12,0,-3,41*,i,-2
O=C(Nc1cccc(S(=O)(=O)N2CCCC2)c1)c1cc(-c2ccccn2)nc2ccccc12,1,-1,3,i,-3
CCCCn1c(NC(=S)Nc2ccccc2)nc2ccccc21,0,-5,40*,i,8
COc1cccc(/C=N/Nc2nc3ccccc3n3cnnc23)c1O,1,3,-6,i,28
CCOc1ccc(NC(=O)Nc2cc(C(=O)O)ccc2N2CC3CC(C2)c2cccc(=O)n2C3)cc1 (centres undefined),.,.,17,.,.
CC(C)NC(=O)C1(C)CCN1C(=O)c1ccccc1F (centres undefined),.,.,10,.,.
Cc1ccc(-n2sc3ccccc3c2=O)cc1,0,45*,16,i,8
CC(=O)NCCNC(=O)c1ccc(CSc2nc3ccccc3s2)cc1,.,.,9,i,3
Cc1ccc(Nc2nnc(SCC(=O)NCCN3C(=O)CSC3=O)s2)cc1C,0,5,-83,+,-3
CCC(CC)c1nc(NCCC(=O)O)c2ccccc2n1,3.1*,-5,10,i,2
COc1ccc(CNC(=O)COC(=O)CN2C(=O)C3CC=CCC3C2=O)cc1 (centres undefined),.,.,-33,.,.
CCc1c(C)sc(NC(=O)C2CCCCC2C(=O)O)c1C(N)=O (centres undefined),1,55*,31,i,27
Cc1cc(C#Cc2c(-c3ccccc3)n(C)c3ccccc23)ccc1F,.,.,1,i,?
Cc1ccc(-c2cc(N)n(-c3ccc(C)cc3)n2)cc1,0,2,-3,i,-6
Cc1cccc(-c2n[nH]c(=S)n2/N=C/C=C/c2ccco2)c1,0,1,-4,+,85*
CCN1C(=O)/C(=C2\SC(=S)N(c3c(C)n(C)n(-c4ccccc4)c3=O)C2=O)c2ccccc21,0,-3,44*,i,0
O=C(CCN1CCC2CCC(C2)C1)c1ccccc1 (centres undefined),.,.,42*,.,.
Cc1nnc(N2C(=O)c3oc4ccccc4c(=O)c3C2c2ccco2)s1 (centres undefined),3,6,48*,i,22
C#CCN(C[C@H]1[C@H](OC(=O)NCc2ccccc2F)[C@H](OC(=O)NCc2ccccc2F)C[C@H]2C(=O)N(c3ccccc3)C(=O)[C@@H]12)S(=O)(=O)c1ccc(C)cc1,.,.,12,.,.
Cc1c(C(C)(C)C)c(C=S)n2ccccc12,0,-1,29,+,77*
O=C(NCC1CCCO1)c1ccc2[nH]c3c(c2c1)CCCC3 (centres undefined),.,.,-5,.,.
